Reference: PubChem BioAssay (NCI)
About 83,000 compounds went through this panel and 20% of them were active in at least one assay; those are over-represented in the sample as a whole.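 96-well plates, one dose, 48 hours. Percent growth reported; active if below 10.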 Calls of active or inactive are those of the source.

These compounds were tested on MDA-MB-468 breast (assay: NCI-60 one-dose screen, 48 h (100 = growth as untreated, 0 = no growth, -100 = all killed)). Settings: 10 µM unless noted.
For `CC1(C)CC[C@]2(C(=O)NCCCCCCN(CCCN)CCCN)CC[C@]3(C)C(=CC[C@@H]4[C@@]5(C)CC[C@H](O)C(C)(C)[C@@H]5CC[C@]43C)[C@@H]2C1`, the growth was 98.6% (inactive).
For `CC(=O)c1cc(O)ccc1O`, the growth was 98.3% (inactive).
`O=S(=O)(NCCCNc1nccc(-c2[nH]c(-c3ccccc3)nc2-c2ccc(Cl)c(O)c2)n1)c1cccc2ccccc12` was tested, and the growth was 36.7% (inactive).
In the case of `O=Nc1ccc(NC(=O)Nc2ccc([N+](=O)[O-])cc2)cc1`, the growth is reported as 96% (inactive).
For `O=C(O)c1ccc(S(=O)(=O)O)cc1`, the growth was 103% (inactive).
`Cc1cccc(NC(c2cc3cccc4ccc5cccc2c5c43)c2nnnn2C(C)(C)C)c1C` (stereo not drawn) was tested, and the growth was -10.3% (active).
For `COc1cccc(N2CCN(c3ncnc4c3[nH]c3ccc(F)cc34)C[C@H]2C)c1`, the growth was 27.5% (inactive).
In the case of `O=c1cc(-c2cccnc2)oc2c1ccc1ccccc12`, the growth is reported as 65% (inactive).
With `N=C(N)c1ccc(-c2ccc(-c3ccco3)o2)cc1F` the growth was -57.4% (active).
In the case of `CC(CCc1ccc(Cl)c(Cl)c1)NCc1ccc(C(C)(C)C)cc1` (stereo not drawn), the growth is reported as 30.8% (inactive).
For `CN(C)CCNC(=O)c1ccc(-c2nc3ccc4[nH]ncc4c3c3c2CCC3)cc1`, the growth was -55.3% (active).
For `COc1ccc(OC)c(/C=N/Nc2ncnc3c2c(C)nn3C)c1`, the growth was 106% (inactive).
For `CCOC(=O)C#Cc1c(C(=O)OCC)nnn1[C@@H]1O[C@H](COC)[C@@H](OC)[C@H]1OC`, the growth was -20.5% (active).
